# Results published in PubChem BioAssay AID2221 (Broad Institute, 2009).
# About 2,200 (0.76%) of roughly 290,000 compounds were called active. This excerpt belongs to a sample that is enriched for actives. Unmarked numbers belong to inactive results. No stated cut-off is given here; in the data, active means inhibition above about 30%; inconclusive means no clear call, values can overlap the other calls; inactive means below that.
# Biological target: Protein RecA (Mycobacterium tuberculosis (strain ATCC 25618 / H37Rv)) (UniProt P9WHJ3)
# Sequence (P9WHJ3 whole entry, looked up): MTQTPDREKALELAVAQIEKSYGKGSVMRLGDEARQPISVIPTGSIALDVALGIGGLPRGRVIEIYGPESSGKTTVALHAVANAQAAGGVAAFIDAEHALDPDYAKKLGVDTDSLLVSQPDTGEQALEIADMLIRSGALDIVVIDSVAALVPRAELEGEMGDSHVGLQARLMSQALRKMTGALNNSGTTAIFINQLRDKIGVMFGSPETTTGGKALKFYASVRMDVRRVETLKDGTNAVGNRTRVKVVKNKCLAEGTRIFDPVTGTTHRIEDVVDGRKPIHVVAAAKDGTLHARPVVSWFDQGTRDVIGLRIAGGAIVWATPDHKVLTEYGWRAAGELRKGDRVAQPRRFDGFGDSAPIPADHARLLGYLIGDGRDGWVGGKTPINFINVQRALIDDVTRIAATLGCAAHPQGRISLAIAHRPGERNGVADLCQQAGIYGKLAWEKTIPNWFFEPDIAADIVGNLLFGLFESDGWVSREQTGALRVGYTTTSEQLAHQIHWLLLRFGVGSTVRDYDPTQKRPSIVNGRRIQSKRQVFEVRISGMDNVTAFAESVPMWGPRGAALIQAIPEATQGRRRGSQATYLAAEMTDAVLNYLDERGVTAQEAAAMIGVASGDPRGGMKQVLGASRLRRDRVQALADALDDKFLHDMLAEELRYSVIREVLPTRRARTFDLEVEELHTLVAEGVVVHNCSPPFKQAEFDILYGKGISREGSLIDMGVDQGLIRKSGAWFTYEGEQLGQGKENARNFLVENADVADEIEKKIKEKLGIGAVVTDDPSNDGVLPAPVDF
# Experiment: Mtb RecA intein splicing inhibitors, primary screen, biochemical, fluorescence, HTS (AID 2221);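 further: 0% = vehicle wells and 100% = reference inhibitor control wells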
# Conditions: cell-free RecA intein splicing, active compounds read high, concentration not given here
row,Compound,inhibition
1,Cc1ccc(Nc2cc(C)nc3c(C)ccc([N+](=O)[O-])c23)cc1,63.3% (active)
2,O=C(N/N=C/c1c(Cl)[nH]c2ccccc12)c1sc2ccccc2c1Cl,3.69%
3,C[C@]12C=CC(=O)C=C1CC[C@@H]1[C@@H]2C(=O)C[C@@]2(C)[C@H]1CC[C@]2(O)C(=O)CO,1.39%
4,CCCc1[nH]nc2c1C(c1ccc(OC)c(Cn3nc(C)c(Br)c3C)c1)C(C#N)=C(N)O2 (stereo not given),16.3%
5,CC(C)(C)C(=O)N1CCC[C@@]1(CO)C(=O)O,-0.553%
6,CC1=NN(c2ccc(Cl)c(C(=O)O)c2)C(=O)/C1=C/c1ccc(-c2ccccc2[N+](=O)[O-])o1,7.48%
7,Cc1cc(C)c2c3c(sc2n1)C(c1ccccc1)C(C#N)=C(N)O3 (stereo not given),-1.99%
8,COc1ccc(-c2nnc(SC(=O)N3c4ccccc4Sc4ccccc43)o2)cc1,46.6% (active)
9,S=C(Nc1ccc(Cl)cc1Cl)N1CCCC1,-0.599%
10,COc1ccc(CNC(=O)CN(c2ccc(OC)c(Cl)c2)S(=O)(=O)c2ccc(C)cc2)cc1,-0.316%
11,CCN(CC)S(=O)(=O)c1cc([N+](=O)[O-])ccc1NNC(=O)Nc1ccccc1,0.713%
12,COCc1cc(C)n(CC(=O)NCC2CCCO2)c(=O)c1C#N (stereo not given),-0.67%
13,N#Cc1c(N)n(CCOC(=O)c2ccc(Cl)cc2)c2nc3ccccc3nc12,51.9% (active)
14,CC(C)(C)OC(=O)NC(Cc1ccccc1)C(=O)NC(CSC1CCCCO1)C(=O)NN (stereo not given),-1.13%
15,Cc1ccc(Nc2ccc(C(N)=O)cc2[N+](=O)[O-])cc1,2.38%
16,Cc1ccccc1Cn1c(=O)[nH]c2ccccc21,3.55%
17,COc1cccc(NC(=O)CN(C)C(=O)c2ccccc2CCc2ccccc2)c1,5.79%
18,CCC(c1nnnn1Cc1ccco1)N(CCc1ccccc1)Cc1cc2ccc(OC)cc2[nH]c1=O (stereo not given),16.5%
19,O=C(CCCN=C1NS(=O)(=O)c2ccccc21)OCC(=O)c1ccc(F)c(F)c1,0.337%
20,COc1ccc(N2CCN(C(=O)C3CCN(S(=O)(=O)c4ccc(C)cc4)CC3)CC2)cc1,-2.81%
21,CCN(C(=O)CSc1nnc(-c2ccc(OC(F)F)cc2)n1N)C1CCS(=O)(=O)C1 (stereo not given),-2.58%
22,CC/C(=N\NC(=O)c1c(C)nc2ccccn12)c1ccc(Cl)cc1,-3.74%
23,COc1ccc(-c2cc(C(F)(F)F)nc(NCc3cccnc3)n2)cc1,-1.1%

row,Compound,inhibition
1,CCc1cccc(C)c1NC(=O)COC(=O)CNC(=O)c1cccs1,-3.74%
2,O=C(Cc1cc(=O)[nH][nH]1)N/N=C/c1ccccc1[N+](=O)[O-],86.9% (active)
3,O=C(NC1CCc2ccccc21)C12CN(Cc3ccccc3)CC1C(c1cccc([N+](=O)[O-])c1)=NO2 (stereo not given),8.13%
4,COC(=O)N(NC(=O)C(O)(C(C)C)C(C)C)c1ccccc1,-3.28%
5,CCC1=C(C(=O)OC)C(c2cc(OC)ccc2OC)C(C#N)=C(N)O1 (stereo not given),-1.35%
6,COc1ccc(C(=O)NC(=S)NNC(=O)CCc2ccccc2)cc1,34.5% (active)
7,CCCc1nc2c([nH]1)C(c1cccnc1)C(C#N)=C(N)O2 (stereo not given),-1.72%
8,Cc1cc(Cl)nc(NC(=O)Nc2cccc(Cl)c2)n1,-0.873%
9,CCCNC(=O)OC[C@H]1O[C@H](CCO/N=C/[C@@H](NS(=O)(=O)c2ccc(C)cc2)[C@H](C)/C=C/CC(=O)OC)C=C[C@@H]1Oc1ccc(OC)cc1,4.43%
10,COc1ccc2c(c1)C(=C(C#N)C#N)C(=O)N2CCc1ccccc1,61.5% (active)
11,COc1cccc(CCNC(=O)c2cccc(NC(=O)C3=C(C)OCCS3)c2)c1,-0.654%
12,CCOC(=O)c1nc(Nc2ccc(C(=O)OC)cc2)c2ccccc2n1,-6.39%
13,N#Cc1nc(N)nc(N(c2ccccc2)c2ccccc2)n1,37.4% (active)
14,Cc1ccc(NC(=O)CSc2nnc(CNC(=O)c3ccccc3F)o2)cc1,-1.52%
15,COc1ccc(-c2csc(Cc3nc(O)cs3)n2)cc1,8.96%
16,O=S(=O)(Nc1ccccn1)c1ccc(Oc2ccccc2)cc1,-0.988%
17,CCOC(=O)/C(=N\Nc1ccccc1[N+](=O)[O-])c1csc(Nc2ccccc2)n1,-3.85%
18,COc1ccccc1-n1nnnc1S(=O)(=O)Cc1ccc(Cl)cc1,81.5% (active)
19,Cc1cc(Nc2cccc(C)c2C)n2ncnc2n1,0.489%
20,Cc1nn(Cc2ccccc2)c(C)c1NS(=O)(=O)c1ccccc1,1.17%
21,O=C1COc2ccc(S(=O)(=O)Nc3ccc(OC(F)(F)F)cc3)cc2N1,-0.276%
22,CCOC(=O)N1CCC(c2cc(=O)n(-c3ccccc3)[nH]2)CC1,95.5% (active)
